From PubChem BioAssay
Shown are actives, neighbours in structure and some others; about 2.6% of the full set was active somewhere.
TROY signal inh: TROY signaling inhibition. 0.98% of 360,000 active. Q293 LMP1-TROYcd NF-kB luciferase reporter, 4 h. inhibition, % at 10 µM. AID 1347056;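 active = compounds whose plate-normalised and pattern-corrected inhibition of the luciferase reporter signal at the single screening dose is 50% or more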
LGR2 inh: Drosophila LGR2 receptor signaling inhibition. HEK293 LGR2, CRE-luciferase, bursicon-stimulated, 4 h. inhibition, % at 9.99 µM. 0.35% of 380,000 active. AID 720647;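 active = drop in luminescence signal, shown as inhibition above about 50% in the replicate tests, limit read from the data, passing the limit was not always enough; inconclusive = probably only some replicates passing the limit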;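 also: agonist challenge used bursicon conditioned medium at about half maximal strength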
KKLEB tox: CF airway cell cytotoxicity counter-screen | activity change (cytotoxicity), % at 5 µM | KKLEB CF airway cells viability, ATPlite luminescence, overnight; hits give low values; cells stimulated with P. aeruginosa culture filtrate | 0.36% of 360,000 active;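 active = corrected activity change at or below -50% at 5 µM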
TWEAK Fn14 block: inhibitors of TWEAK-Fn14 interaction signaling | TWEAK-stimulated Fn14 reporter cells, luciferase luminescence, 8 h | inhibition, % at 10 µM | 2% of 360,000 active | AID 1159606; in the data active = inhibition above about 50%
CF NFkB block: inhibitors of cystic fibrosis induced NF-kB; KKLEB NF-kB-GFP reporter, PAF-induced, GFP fluorescence overnight; inhibition, % at 5 µM; 0.86% of 360,000 active;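 active = at least 50% inhibition at 5 µM, scaled per plate between neutral and stimulator controls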;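 also: PAF is a Pseudomonas aeruginosa culture filtrate used as stimulus; plate controls were PAF-stimulated DMSO wells for no effect and unstimulated DMSO wells for full effect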
EWS-Fli inh: EWS/Fli transcriptional activity inhibition; inhibition, % at 12.6 µM; A673 NR0B1-luciferase reporter, viability-normalised; 0.67% of 350,000 active;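 active = mean inhibition of at least 50% after viability correction, with every replicate also passing that limit; inconclusive = mean reaches 50% but only one of two replicates passes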;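 also: firefly luciferase signal divided by Alamar Blue viability fluorescence both relative to DMSO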
Numbers without * were called inactive; ? = inconclusive; nt = no result shown.

SMILES	TROY signal inh	LGR2 inh	KKLEB tox	TWEAK Fn14 block	CF NFkB block	EWS-Fli inh
CN=c1scc(C)n1/N=C/c1ccc2c(c1)OCO2	-55	nt	-24	53*	0	nt
Oc1ccc(O)c(C=NNC(=S)NC2CC3CC2C2C=CCC32)c1 (stereo not given)	-35	-49	5	2	10	-7
CCOC(=O)c1ccc(N2C(=O)CC(Sc3nc(C)cc(C)n3)C2=O)cc1 (stereo not given)	22	-3	7	-15	-1	8
CC(=O)Nc1ccc(/C(C)=N/Nc2nc(Nc3ccccc3)nc(N3CCOCC3)n2)cc1	6	1	-9	-18	-5	-7
Cc1ccc2c(c1)sc(=NC(=O)c1cccs1)n2C	59*	96*	-66*	89*	-34	78*
CN(C)C(=O)c1ccc(-c2ccc(C3[C@@H]4CN(C(=O)c5ccccn5)C[C@H]3N4)cc2)cc1 (stereo not given in full)	nt	-2	nt	nt	nt	-2
O=C(Cc1cccs1)NCCSc1c(-c2ccc(Cl)cc2)[nH]c2ccccc12	51*	16	-30	81*	25	11
COc1ccc(/C=C2\CCC/C(=C\C=N\N(C)C)C2=O)cc1	-13	-8	15	44	-35	18
CN(C)CCCNC(=O)C[C@@H]1CC[C@@H]2[C@H](COC[C@@H](O)CN2C(=O)c2ccncc2)O1	nt	-5	nt	nt	nt	3
O=C(Nc1cccc(O)c1)c1cc(-c2cccs2)on1	7	26	-10	69*	-16	5
CCOC(=O)c1ccc(NC(=O)COc2ccccc2CNCCc2ccccc2)cc1	-3	71*	-18	-14	18	19
Nc1ncnc2oc(-c3ccco3)c(-c3ccco3)c12	-6	nt	-23	76*	53*	nt
CNC[C@H]1OCCCC[C@@H](C)Oc2ccc(NS(=O)(=O)c3cn(C)cn3)cc2C(=O)N([C@H](C)CO)C[C@@H]1C	nt	3	nt	nt	nt	-2
COc1ccc(-c2csc(-c3cccs3)n2)c(OC)c1	-45	-13	-6	-4	-14	-5
CCOC(=O)C1(Cc2cccc(OC)c2)CCCN(C(=O)c2cc(CC(C)C)[nH]n2)C1 (stereo not given)	-57	-14	6	-13	-13	-74
COc1cccc(/C=N/Nc2ccc([N+](=O)[O-])cn2)c1O	56*	67*	-91*	89*	100*	-27
Cc1cccc(C)c1-n1nnnc1-c1nc2cc3ccccc3cc2[nH]c1=O	25	-9	nt	45	nt	54*
O=C1C(=Cc2cn(-c3ccccc3)nc2-c2ccc(OCc3ccc(Cl)cc3)cc2)SC(=S)N1CCS(=O)(=O)O	18	12	20	62*	15	-10
COc1cccc(N2CCN(C(=O)c3cn(Cc4ccccc4)nc3-c3cccnc3)CC2)c1	11	26	-16	23	1	57*
CC(=O)c1cc(C#N)c(SCCC(C)C)nc1C	-21	-26	12	-27	16	-12
Cc1noc(C)c1NC(=O)Nc1ccc2c(c1)C(=O)N([C@H](C)CO)C[C@H](C)[C@H](CN(C)C(=O)Nc1cccc3ccccc13)OCCCC[C@@H](C)O2	nt	nt	nt	nt	nt	-3
COc1ccc(C(=O)/C=C/Nc2cc(C)ccn2)cc1	6	74*	-16	75*	8	28
CC1CCN(c2ccc(-c3ccc(NC(=O)C(F)(F)F)cc3)nn2)CC1	41	nt	-39	62*	6	nt
CC(=O)Nc1ccc(NC(=O)COC(=O)/C(=C/c2ccccc2)n2nnnc2C)cc1	-6	-11	-2	39	-70	13
CC(C)C(C)NC(=O)COc1ccc(Sc2ccc(OCC(=O)NC(C)C(C)C)cc2)cc1 (stereo not given)	28	25	-6	66*	-12	22
SMILES	TROY signal inh	LGR2 inh	KKLEB tox	TWEAK Fn14 block	CF NFkB block	EWS-Fli inh
Cc1ccc(S(=O)(=O)N(C)c2ccc(OCC(=O)Nc3nc4ccccc4s3)cc2)cc1	24	-11	1	70*	-7	-2
CC1(C)CC(=O)C=C(C#CC2(O)CCCCC2)C1	8	15	-17	64*	20	11
N#Cc1nc(Cl)c(Cl)c(NN)c1Cl	62*	12	-16	-16	24	12
C[C@@H]1CN([C@@H](C)CO)C(=O)Cc2cc(NC(=O)Nc3ccc4c(c3)OCO4)ccc2O[C@H]1CN(C)S(C)(=O)=O	nt	5	nt	nt	nt	nt
CCCOc1cccc(-c2cc(C(=O)N/N=C/c3ccccn3)c3ccccc3n2)c1	41	-8	-20	94*	-6	nt
N#C[C@H]1[C@@H](c2ccc(C3=CCCCC3)cc2)[C@H](CO)N1C(=O)c1ccccn1	nt	88*	nt	nt	nt	-8
COc1ccc(C(=O)c2no[n+]([O-])c2C(=O)c2ccc(OC)cc2)cc1	-13	-6	-80*	24	90*	nt
CO[C@@H]1CN(C)C(=O)c2ccc(NC(=O)c3cccc(Oc4ccccc4)c3)cc2OC[C@H](C)NC[C@H]1C	nt	11	nt	nt	nt	70*
c1ccc2cc(Sc3ncnc4c3oc3ccccc34)ccc2c1	-57	nt	-23	-26	29	nt
COc1cc2nc(Nc3ccc(C)c(C)c3)nc(N)c2cc1OC	-43	-12	-29	-36	-27	-3
CCOC(=O)C(=Cc1ccc(N(C)C)cc1)C(=O)c1ccccc1	11	4	1	35	6	-19
Cc1nn(C)cc1S(=O)(=O)Nc1ccc2c(c1)OCCO2	82*	16	4	77*	-15	-45
O=C(C[C@@H]1CC[C@H]2[C@@H](COC[C@@H](O)CN2C(=O)Nc2ccc(Cl)cc2)O1)NCC1CC1	nt	-7	nt	nt	nt	9
C=CCn1c(C)cc(C(=O)COc2ccc(C)nc2[N+](=O)[O-])c1C	13	7	2	65*	14	nt
O=C(N/N=C/c1ccc(F)cc1)c1cc(-c2ccc3c(c2)OCO3)n[nH]1	-12	nt	5	-17	0	12
O=C(NC1CCCCC1)C(c1cccnc1)N(C(=O)CCl)c1cccc(Cl)c1 (stereo not given)	9	-11	-63*	44	54*	58*
N#Cc1ccc(CSc2nnc(Cc3cccs3)n2Cc2ccco2)cc1	nt	nt	3	76*	6	nt
Cc1ccc(S(=O)(=O)N2c3ccccc3OCC2c2ccccc2)cc1 (stereo not given)	16	nt	-8	63*	7	nt
N#Cc1ccc(/C=C/C(=O)c2cccnc2)cc1	40	81*	1	-1	-2	-6
CCCNC(=O)c1ccc(S(=O)(=O)c2ccc(OC)cc2)c([N+](=O)[O-])c1	23	26	-17	72*	42	25
Cc1ccc(-c2nc3cc(N)ccc3o2)cc1	-12	nt	-9	70*	-14	nt
C=CC(=O)Nc1cccc(N(C)c2ccnc(Nc3ccc(N4CCN(C)CC4)cc3)n2)c1	46	nt	-36	-3	61*	nt
O=C(COc1ccccc1[N+](=O)[O-])Nc1ccc(NC(=O)c2cc3ccccc3o2)cc1	52*	-1	-24	1	25	-6
